In PubChem BioAssay AID1529 (NMMLSC, 2009):
The whole screen tested about 290,000 compounds, of which about 4,200 (1.4%) were called active.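 Rule for the calls: active = binding response more than 3 SD above or below the average of its plate-row segment, actives on both sides; inconclusive = wells at one plate position flagged as instrument error; inactive = the rest.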 The list comes from a sample in which actives are over-represented; it also holds similar structures and randomly drawn compounds.

target: Mitogen-activated protein kinase kinase kinase 3 (Homo sapiens) (UniProt Q99759); assay: modulators of MEKK3-MEK5 PB1 binding, primary screen, biochemical, wildtype MEKK3, multiplex bead flow cytometry, Alexa488-MEK5 (AID 1529); details: bead-based flow cytometry, Alexa488-MEK5 binding to MEKK3; at 10 µM; actives lie on both sides; 0 = blocked by unlabeled MEK5, 100 = vehicle;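 note: Alexa488 bead fluorescence after subtracting the streptavidin-only scavenger bead signal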
Sequence (Q99759 whole entry, looked up): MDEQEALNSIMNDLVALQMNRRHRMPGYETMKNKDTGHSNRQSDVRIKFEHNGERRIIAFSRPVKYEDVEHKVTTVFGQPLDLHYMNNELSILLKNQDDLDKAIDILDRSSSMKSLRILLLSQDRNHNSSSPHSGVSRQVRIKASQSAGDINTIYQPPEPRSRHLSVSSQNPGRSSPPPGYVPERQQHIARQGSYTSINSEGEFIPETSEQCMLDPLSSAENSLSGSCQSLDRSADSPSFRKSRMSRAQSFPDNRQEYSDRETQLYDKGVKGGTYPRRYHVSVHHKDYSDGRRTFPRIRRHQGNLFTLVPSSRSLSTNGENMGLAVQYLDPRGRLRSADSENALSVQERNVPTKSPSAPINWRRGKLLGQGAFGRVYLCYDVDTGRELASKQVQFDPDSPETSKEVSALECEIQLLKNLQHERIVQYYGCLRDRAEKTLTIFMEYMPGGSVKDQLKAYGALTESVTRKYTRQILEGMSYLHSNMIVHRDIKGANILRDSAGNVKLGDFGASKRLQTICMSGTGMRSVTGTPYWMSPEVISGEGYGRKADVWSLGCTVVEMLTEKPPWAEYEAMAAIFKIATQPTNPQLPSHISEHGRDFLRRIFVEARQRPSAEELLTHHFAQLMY

| SMILES | binding response (% of control) |
| --- | --- |
| O=c1[nH]snc1-c1c(Cl)cccc1Cl | 105% (inactive) |
| O=C(Nc1ccn(Cc2ccccc2)n1)c1n[nH]c([N+](=O)[O-])c1Cl | 99% (inactive) |
| COc1cccc(NC(=S)NCc2ccccn2)c1 | 143% (active) |
| Cc1ccccc1C(=O)Nc1ccc(N2CCCCCC2)cc1 | 80% (inactive) |
| CC(C)(C)OC(=O)NNc1c2ccccc2nc2ccccc12 | 91% (inactive) |
| CCc1ccc(-c2cc(C)no2)cc1S(=O)(=O)NCCc1ccc(S(N)(=O)=O)cc1 | 104% (inactive) |
| COc1cccc(CNS(=O)(=O)c2ccc3c(c2)N(C(C)=O)CCS3)c1 | 93% (inactive) |
| CC1CCCC(C)N1C(=O)CSc1nnnn1C1CCCC1 (configuration not stated) | 101% (inactive) |
| O=C(CCCO)N/N=C/c1cc(Br)ccc1O | 129% (active) |
| Cc1cc(=O)n2nc(N3CCCC(C(=O)NCc4ccc(Cl)cc4)C3)sc2n1 (configuration not stated) | 99% (inactive) |
| Cc1ccc(NC(=O)Cc2nnc(SCC(=O)Nc3nncs3)n2C)cc1 | 97% (inactive) |
| CCOC(=O)C1CCN(c2ccc(C(=O)O)cc2[N+](=O)[O-])CC1 | 103% (inactive) |
| COc1cccc(OC)c1C(=O)Nc1ccc2c(c1)n(C)c(=O)n2C | 109% (inactive) |
| C/C(=N\NC(=O)c1ccccc1F)c1ccccn1 | 106% (inactive) |
| CC1(C)CC[C@]2(C(=O)O)CC[C@]3(C)C(=CCC4[C@@]5(C)CC[C@H](O)C(C)(C)C5[C@H](O)C[C@]43C)[C@@H]2C1 (some centres not stated) | 101% (inactive) |
| COC(=O)CCc1sc(Nc2ccc(Br)cc2)nc1-c1ccc(OC)cc1 | 136% (active) |
| CCn1c(SCC(=O)NC2CCCC2)nnc1-c1ccoc1C | 98% (inactive) |
| COc1ccc(Cl)cc1NC(=O)C(C)N1CCc2ccccc21 (configuration not stated) | 100% (inactive) |
| O=C(c1cccc([N+](=O)[O-])c1)N1CCN(C(=O)c2ccco2)CC1 | 100% (inactive) |
| CC(C)CNC(=O)C(=O)NCc1ccccc1 | 96% (inactive) |
| Cc1ccc(S(=O)(=O)NCC(C)NS(C)(=O)=O)cc1 (configuration not stated) | 97% (inactive) |

| SMILES | binding response (% of control) |
| --- | --- |
| COc1ccc(NC(=O)Cn2nnc(C(=O)NCCc3ccc(OC)c(OC)c3)c2N)cc1 | 2% [inhibitor] (active) |
| CC1Cc2ccccc2N1C1=CC(=O)CC(C)(C)C1 (configuration not stated) | 100% (inactive) |
| C=CCOc1ccc(/C=C2/C(=O)ON=C2C)cc1OCC | 104% (inactive) |
| Cc1ccccc1CCN(CC(=O)NC1CCCCC1)C(=O)c1csnn1 | 142% (active) |
| O=c1cc(N2CCN(Cc3ccccc3)CC2)c(-c2ccccc2)n[nH]1 | 101% (inactive) |
| Cc1cc(Cl)ccc1OCc1nc(-c2ccncc2)no1 | 73% [inhibitor] (active) |
| COc1ccc(C(=O)NCC(=O)N/N=C/c2ccc([N+](=O)[O-])s2)cc1OC | 102% (inactive) |
| CCn1c(=O)c2cc(C(=O)Nc3cccc(C(C)=O)c3)sc2c2ccccc21 | 106% (inactive) |
| CCOC(=O)CC1(NC(=O)c2cc(COc3cncc(Cl)c3)on2)CCCCC1 | 103% (inactive) |
| Cc1cccc(CSc2nnc(C)c(=O)n2N)c1 | 128% (active) |
| CCOC(=O)N1CCN(CCC(=O)Nc2cc(OC)ccc2OC)CC1 | 96% (inactive) |
| COc1cc(NC(=O)c2cccnc2SC)cc(OC)c1 | 110% (inactive) |
| Cc1nc2nc[nH]n2c(=O)c1C/C=C/c1ccccc1 | 84% (inactive) |
| Cn1nccc1C(=O)NC1CCCc2c1cnn2-c1ccccc1F (configuration not stated) | 101% (inactive) |
| O=C(Nc1cccc2ncccc12)C(Cl)(Cl)Cl | 101% (inactive) |
| CN(c1ccc(C(=O)NCCC2=CCCCC2)cc1)S(C)(=O)=O | 100% (inactive) |
| O=C(Nc1c2c(nn1-c1cccc(Cl)c1)CS(=O)(=O)C2)c1cccs1 | 82% (inactive) |
| COc1cc(/C=N/NC(=O)CNC(=O)c2ccncc2)ccc1OC(C)=O | 105% (inactive) |
| COc1ccc(CCN(C)C(=O)C23CC4CC(CC(Cl)(C4)C2)C3)cc1OC | 102% (inactive) |
| CSc1ncccc1C(=O)NC1CCCCCC1 | 102% (inactive) |
| COCCNc1ccc(-c2n[nH]c(=O)c3ccccc23)cc1[N+](=O)[O-] | 103% (inactive) |

| SMILES | binding response (% of control) |
| --- | --- |
| O=[N+]([O-])c1ccccc1/C=C/CN1CCC(O)CC1 | 105% (inactive) |
| CCC(=O)Nc1nnc(S(=O)(=O)N2CCCc3ccccc32)s1 | 98% (inactive) |
| CCc1noc(C)c1C(=O)N1CCCC(N2CCN(c3ccc(F)cc3)CC2)C1 (configuration not stated) | 91% (inactive) |
| Cc1nc2ccccc2nc(C)c1=NOCc1ccc(Cl)cc1Cl | 98% (inactive) |
| Cc1nnc(NC(=O)C(c2ccccc2)c2ccccc2)s1 | 98% (inactive) |
| COc1cccc(NC(=S)N(Cc2ccc(C)cc2)Cc2ccccn2)c1 | 104% (inactive) |
| O=C1N[C@H](Cc2ccccc2)C(=O)N[C@H]1Cc1cn(S(=O)(=O)c2ccccc2)c2ccccc12 | 106% (inactive) |
| CCCc1nnc(NC(=O)CCC(=O)NC2CC2)s1 | 96% (inactive) |
| CCC1Oc2ccccc2N(CC(=O)NCCCN2CCN(CC)CC2)C1=O (configuration not stated) | 105% (inactive) |
| O=C(NC1CCCC1)C(c1ccco1)N(C(=O)c1csnn1)c1ccccc1 (configuration not stated) | 100% (inactive) |
| CCC(C)OC(=O)C(C)Oc1ccc(-c2ccccc2)cc1 (configuration not stated) | 2% [inhibitor] (active) |
| CCc1nc2nc(C)c(NS(=O)(=O)c3ccc4c(c3)CCCC4)c(=O)n2[nH]1 | 101% (inactive) |
| Cc1ccc2c(C)c(C(=O)N3CCN(c4ccncc4)CC3)oc2c1C | 106% (inactive) |
| Cc1[nH]c2ccc(C(=O)N3CCN(C)CC3)cc2c1C | 99% (inactive) |
| CC1CCN(C2=NC(=O)/C(=C/c3cn[nH]c3-c3ccccc3)S2)CC1 | 130% (active) |
| Cc1nc2cc(S(=O)(=O)C(F)(F)F)ccc2s1 | 129% (active) |
| COc1ccc(C2CC(=O)Nc3cc(C)c(C)cc32)c(OC)c1OC (configuration not stated) | 0% [inhibitor] (active) |
| Cc1ccc(Cn2c(C)c3cnn(CC(=O)NCc4ccccn4)c(=O)c3c2C)cc1 | 100% (inactive) |
| COc1ccc(CNc2ncnc3ccccc23)cc1 | 100% (inactive) |
| CC1CN(CC(=O)NC(C)c2ccccc2)CC(C)O1 (configuration not stated) | 101% (inactive) |
